PubChem BioAssay AID720707 (National Center for Advancing Translational Sciences (NCATS), 2013)
Hit rate of the full screen: of about 360,000 compounds, about 270 (0.075%) were called active. Calls follow the shape of the dose curve; as a rule, active = well fitted activation curve with a large enough effect; inconclusive = small, poorly fitted or top-dose-only effect; inactive = no such curve, though single readings can be large or run the other way. Many of the other results were omitted from the sample, so actives are more common in it than they were.

Each compound was assayed against Rap guanine nucleotide exchange factor 3 (Homo sapiens) (UniProt O95398) (assay: qHTS for Agonist of cAMP-regulated guanine nucleotide exchange factor 3 (EPAC1): primary screen). Settings: biochemical assay; series mostly up to 154 µM; activation: at the top concentration.
Description: In multi-cellular eukaryotic organisms, the effects of cAMP are transduced by two ubiquitously-expressed intracellular cAMP receptors, the classic protein kinase A/cAMP-dependent protein kinase (PKA/cAPK) and the more recently discovered exchange protein directly activated by cAMP/cAMP-regulated guanine nucleotide exchange factor (EPAC/cAMP-GEF). Both PKA and EPAC are ubiquitously expressed in all tissues, and an increase in intracellular cAMP levels will lead to the activation of both PKA and EPAC. Therefore, careful dissections of the individual role and relative contribution of EPAC and PKA within the overall cAMP signaling in various model systems are critical for further elucidating the mechanism of cAMP signaling. To date no EPAC-specific antagonists and agonist, as well as isoform-specific agonists have been reported, and developing EPAC-specific pharmacological probes to determine the physiological functions that EPAC play in the overall cAMP-mediated signaling remains a major challenge within the research field. Furthermore, identified regulators of EPAC may lead to new mechanism-based therapeutic strategies specifically targeting the EPAC / cAMP-signaling components as EPAC has been implicated to play important roles in major human pathological conditions such as diabetes, heart disease, and cancer.
This qHTS will be used to screen the Molecular Libraries Small Molecule Repository (MLSMR) as a concentration-titration series using the NCGC unique quantitative screening (qHTS) platform to find activators for EPAC1. In addition, this assay will also be used as a counterscreen for the EPAC2 qHTS. This fluorescent based assay is developed and validated for EPAC1 that measures exchange using EPAC effector Rap1 complex with BODIPY-GDP, a GDP analog with a tethered fluorophores. Activators are identified by monitoring the change in fluorescence signal as the exchanged free BODIPY-GDP has a reduced fluorescence compared to Rap1-bound BODIPY-GDP. Increase in signal (activation) is the desired outcome for the EPAC1 agonist while no activity in this assay is desired for the EPAC2 agonist counterscreen.
[1] de Rooij, J., Zwartkruis, F. J., Verheijen, M. H., Cool, R. H., Nijman, S. M., Wittinghofer, A., and Bos, J.L. (1998) Nature 396, 474-477
NIH Chemical Genomics Center [NCGC]
NIH Molecular Libraries Probe Centers Network [MLPCN]
Assay Submitter (PI): Xiaodong Cheng, The University of Texas Medical Branch
Briefly, three uL of reagents (100 nM EPAC1, 250 nM RAP1B-BODIPY-GDP, 50 uM GDP) were dispensed into a 1536-well Greiner black solid-bottom medium binding assay plate. Controls and test compounds (23 nL) were transferred to the plate via a Kalypsys pin tool equipped with a 1536-pin array. The plates were centrifuged at 1,000 rpm for 15 seconds followed by 5 minute incubation at room temperature. The assay plates were read at 5 minute intervals for 30 minutes in the ViewLux plate reader using 480nm excitation and 540nm emission filters. The results were normalized to the agonist positive control of 6.5 mM cAMP.
Also: nearly all actives have a fitted effect of over 60% in size.
Potency is read from the fitted curve at half-maximal effect.

Rap guanine nucleotide exchange factor 3 (Homo sapiens), sequence (O95398 whole entry, looked up): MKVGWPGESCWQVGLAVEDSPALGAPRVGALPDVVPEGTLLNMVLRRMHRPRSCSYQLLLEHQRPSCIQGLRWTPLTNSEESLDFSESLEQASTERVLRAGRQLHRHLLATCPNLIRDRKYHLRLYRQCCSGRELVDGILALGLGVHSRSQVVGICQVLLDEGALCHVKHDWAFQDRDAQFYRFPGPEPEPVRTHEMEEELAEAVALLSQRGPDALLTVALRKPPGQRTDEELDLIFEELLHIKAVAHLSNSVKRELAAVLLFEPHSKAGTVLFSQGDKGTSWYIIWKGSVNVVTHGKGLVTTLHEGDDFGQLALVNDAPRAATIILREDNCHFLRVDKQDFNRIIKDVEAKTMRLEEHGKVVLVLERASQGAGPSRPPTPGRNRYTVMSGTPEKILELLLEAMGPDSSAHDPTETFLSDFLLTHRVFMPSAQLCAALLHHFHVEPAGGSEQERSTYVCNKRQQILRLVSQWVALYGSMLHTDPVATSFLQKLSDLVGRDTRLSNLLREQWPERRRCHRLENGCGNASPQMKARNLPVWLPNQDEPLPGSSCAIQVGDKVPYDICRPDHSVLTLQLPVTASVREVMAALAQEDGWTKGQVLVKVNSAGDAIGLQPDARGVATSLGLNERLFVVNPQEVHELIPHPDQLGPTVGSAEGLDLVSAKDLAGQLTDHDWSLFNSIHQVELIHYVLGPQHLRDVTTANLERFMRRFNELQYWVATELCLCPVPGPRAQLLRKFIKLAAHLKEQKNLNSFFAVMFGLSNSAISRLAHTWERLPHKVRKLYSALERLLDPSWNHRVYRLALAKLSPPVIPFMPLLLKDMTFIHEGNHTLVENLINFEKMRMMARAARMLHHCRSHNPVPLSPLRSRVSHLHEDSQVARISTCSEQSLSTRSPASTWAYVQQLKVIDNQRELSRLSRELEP

activation, inactive:
Cc1ccccc1NC(=O)C1CCCN(C(=O)NCc2ccccc2)C1 (stereo unspecified) -0.75%, CCOc1ccc(-c2n[nH]c(=S)n2/N=C/c2cc3c(cc2[N+](=O)[O-])OCO3)cc1 13.8%, C=CCN1CCN(c2ccncc2S(=O)(=O)N2CCN(C)CC2)CC1 8.73%, COc1ccc([N+](=O)[O-])cc1NC(=O)C(C)OC(=O)C1c2ccccc2Oc2ccccc21 (stereo unspecified) 5.45%, Cc1cccc(CC(=O)N2CCN=C2SCc2ccc([N+](=O)[O-])cc2)c1 4.91%, Cc1cccc(-c2nc(CS(=O)CC(=O)NC(C)CCc3ccccc3)c(C)o2)c1 (stereo unspecified) 4.27%, CC(=O)c1cccc(NC(=O)N2CCCC2C(=O)NCCC(C)C)c1 (stereo unspecified) 0.342%, O=C1CCC(=O)N1CCOP1(=O)COc2ccccc2OC1 6.29%, CCOC(=O)c1cnn2c(SC)ncnc12 8.61%, COc1ccc(C2NCCCC2c2ccccc2)cc1 (stereo unspecified) -6.92%, CCOC(=O)[C@]12CCCC=C1N(Cc1ccc(Cl)cc1Cl)C(=O)[C@H](CC(=O)N1CCCCC1)C2 -4.78%, C(#CCN1CCOCC1)CCCN1CCOCC1 -5.58%, Cc1ccccc1N1C(=O)C2ON(c3ccccc3)C(c3ccncc3)C2C1=O (stereo unspecified) 14.8%, O=C(c1cnn2ccccc12)N1CCc2ccccc21 -2.29%, O=C(O)c1cccnc1NC1CCCC1 8.94%, CN(C)c1ccc(C2Nc3ccccc3C(=O)N2NS(=O)(=O)c2ccccc2)cc1 (stereo unspecified) 12.9%, Cc1ccc(NC(=O)CCC(=O)N2CCC(c3ccccc3)=N2)cc1S(=O)(=O)N1CCCCC1 2.62%, COc1ccc(NC(=O)C2CCC(CNS(=O)(=O)c3csc(C(N)=O)c3)CC2)cc1OC (stereo unspecified) -7.96%, COc1cccc(N2CC(NC(=O)c3ccc4ccccc4c3)CC2=O)c1 (stereo unspecified) -10.4%, CC[C@H](C)C(=O)N[C@H]1CCCN1C(=O)/C=C/c1ccccc1 4.71%, COc1ccc(OC)c(NC(=O)c2cc(-c3cc(F)ccc3OCC3CCCO3)n[nH]2)c1 (stereo unspecified) -2.63%, COc1ccc(N2CCN(C(=O)CN3C(=O)COc4ccccc43)CC2)cc1 6.42%, O=c1c2ccccc2ccc2ccc(P(=O)(O)O)cc12 -18%, O=S(=O)(c1cccc(-c2nnc(SC(F)F)n2-c2ccccc2)c1)N1CCCCC1 -1.95%, COc1ccccc1NC(=O)CSc1nnc(CNC(=O)c2ccccc2F)o1 -8.7%, COc1ccc(-c2cc(NC=O)c3ncc(-c4ccccc4)n3c2)cc1OC 9.19%, COc1cc(C(=O)NCC(c2ccco2)N2CCCC2)ccc1OCc1ccccc1 (stereo unspecified) 5.29%, Cc1ccsc1CNn1cnnc1SCc1ccccc1F 10.8%, CCN1C(=NCc2ccc(OC)cc2)N[C@@H](CCc2ccccc2)[C@H](C(=O)NCc2ccc(OC)cc2)[C@H]1C -8.48%, Cc1ccsc1-c1nc(CSCC(=O)NCCN2CCCC2)c(C)o1 8.65%, CCOc1ccccc1C(=O)NC1CC2CCCC(C1)N2Cc1ccccc1 (stereo unspecified) -8.13%, COc1cncc(-c2cnc3sc(NCCc4ccccn4)nn23)c1 2.99%, N#C/C(=C\N1CCOCC1)S(=O)(=O)c1ccc(Cl)cc1 4.86%, CC1(C)CC(=O)c2c(n(S(=O)(=O)c3ccccc3)c3ccc(NS(=O)(=O)c4ccccc4)cc23)C1 2.81%, COC(=O)C(C(=O)Nc1cccc(C)n1)C1CCCCCC1 (stereo unspecified) 2.99%, CN1CCN(C2=NCCO2)CC1 -0.11%, NC(=O)C1CCN(C(=O)COc2ccc3c4c(c(=O)oc3c2)CCC4)CC1 2.5%, Cc1ccc(CCNC(=O)C2CCN(S(=O)(=O)N3CCCC3)CC2)cc1 -0.549%, CCCCC(=O)N(c1ccc(OC)cc1)C1C=CS(=O)(=O)C1 (stereo unspecified) 4.76%, CCOc1ccc(NS(=O)(=O)c2ccc(Cl)c(C(=O)N(C)Cc3cccnc3)c2)cc1 -9.4%, O=C(O)C1=C[C@H](c2cccs2)C[C@H](OCCCCO)O1 9.46%, Cc1cc([N+](=O)[O-])nn1CC(=O)Nc1ccc(Cc2ccncc2)cc1 -0.234%, N#CCCCn1c(O)c(N=NC(=O)C(O)c2ccccc2)c2ccccc21 (stereo unspecified) 6.57%, NC(=O)c1ccsc1NC(=O)COC(=O)COc1ccc(C=O)cc1 6.98%, Cc1ccc(OCC(=O)Nc2ccccc2Sc2ccc(Cl)cc2)c([N+](=O)[O-])n1 21.3%, COC(=O)c1cc(NC(=O)CN2CCC(C(N)=O)(N3CCCCC3)CC2)cc(C(=O)OC)c1 5.47%, COCC(C)n1c(C)cc(C(=O)CSc2cc(C)c3ccccc3n2)c1C (stereo unspecified) 15.4%, C[C@@H]1CN([C@H](C)CO)C(=O)c2cc(NC(=O)NC3CCCCC3)ccc2O[C@H]1CN(C)S(C)(=O)=O -3.15%

Potency, active:
Oc1ccc2ccc3cccc[n+]3c2c1 89.1 µM, C[n+]1ccc(/C=C/c2c[nH]c3ccccc23)cc1 100 µM, CCOC(=O)/C(C#N)=C/c1ccc(N2CCN(Cc3ccccc3)CC2)cc1 89.1 µM
